From PubChem BioAssay (Tox21)
A number with no mark means an inactive call. Calls of active or inactive are those of the source. Calls come from the whole dose curve; as a rule, active = well fitted curve in the direction sought with a large enough effect in the repeat runs; inconclusive = weak or mixed curves; inactive = flat fitted curve, though single readings scatter.

Test: qHTS assay to test for compound auto fluorescence at 535 nm (green) in HepG2 cell free culture (AID 720686)
Details: Cell-free medium, green autofluorescence 485/535 nm; series mostly up to 91.3 µM; fluorescence, % of fluorescein control: at the top concentration
Text: U.S. Tox21 Program National Center for Advancing Translational Sciences [NCATS] NIH Chemical Genomics Center [NCGC] U.S. Environmental Protection Agency [EPA] National Institutes of Environmental Health Sciences [NIEHS] National Toxicology Program [NTP] U.S. Food and Drug Administration [FDA] Tox21 Assay Overview: Compound auto fluorescence often interferes with screening of the compound library against various biological targets and signaling pathways. Some of these compounds may have fluorophoric properties. Such properties may interfere with the assay outputs resulting in false positives and/or negatives. To decrease such complications and ensure the compound activities are relevant in terms of biological response, the Tox21 10K compound library was screened for auto fluorescence. From the fluorophores used as reporter signals in our screening assays, the auto fluorescence equivalencies of compounds against three fluorophores have been evaluated: Triamterene, Fluorescein and Rose Bengal sodium for blue, green and red fluorescence, respectively. The fluorescence intensities were measured using Excitation/Emission wavelengths at 405/460nm, 485/535nm and 540/590nm for blue, green and red labels, respectively. This assay includes the green fluorescence data.
Tox21 Assay Protocol Summary: 5 uL of culture medium (MEM containing 10% FBS) per well was dispensed into black wall/clear bottom 1536-well plates using a Multidrop Combi Dispenser (ThermoFisher Scientific, Waltham, MA). After 23 nL compound or DMSO vehicle was transferred into assay plate by a pintool work station (Kalypsys, San Diego, CA), fluorescence intensities in the assay plates were measured by an Envision (PerkinElmer, Shelton, CT) plate reader using three labels for measuring blue, green and red fluorescence at […] 460, 535 and 590nm respectively.
% is set by controls: 0 for no effect and ±100 for the full control effect.

Row | Structure (SMILES) | fluorescence, % of fluorescein control | outcome
1 | ClC(Cl)Br | 0.0308% | 
2 | CNC(=O)Oc1c(C(C)(C)C)cc(C)cc1C(C)(C)C | 0.144% | 
3 | CC1(C)C(=O)NC(=O)NC1=O | -0.0203% | 
4 | c1cc[c]([Hg][c]2ccccc2)cc1 | 0.0252% | 
5 | CC1CN1P(=O)(N1CC1C)N1CC1C (stereo not given) | 0.069% | 
6 | O=c1oc2ccccc2c(O)c1C1CCCc2ccccc21 (stereo not given) | -0.11% | 
7 | Oc1c(Cl)cccc1Cl | 0.0205% | 
8 | CSc1ccc(C(=O)C(C)(C)N2CCOCC2)cc1 | -0.0811% | 
9 | NC(=S)C(N)=S | 0.0273% | 
10 | C=C(C)[C@@H]1CC=C(C=O)CC1 | 0.126% | 
11 | Cc1ncc(CNC(=O)N(CCCl)N=O)c(N)n1 | -0.0113% [at 46 µM] | 
12 | CCOP(=O)(N=C1SCCS1)OCC | -0.0123% | 
13 | ClCC(Cl)Cl | 0.104% [at 95.7 µM] | 
14 | COc1cccc2c1cc([N+](=O)[O-])c1c(C(=O)O)cc3c(c12)OCO3 | -0.227% | 
15 | CCN(CC)CCOC(=O)C(C)(c1ccccc1)c1ccccc1 | 0.0458% [at 46 µM] | 
16 | O=C(O)c1cccc(Cl)c1 | 0.0279% | 
17 | CCC(C)(C)c1cc(-n2nc3ccccc3n2)c(O)c(C(C)(C)CC)c1 | 0.0024% [at 95.7 µM] | 
18 | CCOP(=S)(OCC)Oc1ncn(-c2ccccc2)n1 | 0.0479% | 
19 | COc1ncc(F)c2nc(S(=O)(=O)Nc3c(F)cccc3F)nn12 | -0.0123% | 
20 | C[C@]1(O)CC[C@H]2[C@@H]3CCC4=CC(=O)CC[C@]4(C)[C@@]3(F)[C@@H](O)C[C@@]21C |  | inactive

Row | Structure (SMILES) | fluorescence, % of fluorescein control | outcome
21 | CNC(=O)N(C)c1nc2ccccc2s1 | -0.0471% | 
22 | N#CCBr | 0.0971% [at 95.7 µM] | 
23 | N#CC(Cl)(Cl)Cl | -0.0291% | 
24 | O=P(O)(Oc1ccccc1)Oc1ccccc1 | -0.0412% | 
25 | CCOC(=O)NC(=S)Nc1ccccc1NC(=S)NC(=O)OCC | 0.0222% | 
26 | CCC(Cl)[N+](=O)[O-] (stereo not given) | 0.0211% [at 95.7 µM] | 
27 | COC(=O)c1ccccc1S(=O)(=O)NC(=O)Nc1nc(C)cc(C)n1 | 0.0916% | 
28 | COCC(=O)N(c1c(C)cccc1C)N1CCOC1=O | -0.0163% | 
29 | CCOP(=O)(OCC)OP(=O)(OCC)OCC | 0.0131% | 
30 | O=[N+]([O-])c1ccc2c3c(cccc13)CC2 | 0.0544% | 
31 | Cc1ccccc1CO[C@@H]1C[C@@]2(C(C)C)CC[C@]1(C)O2 | 0.0451% | 
32 | O=NN1CCN(N=O)CC1 | 0.0121% | 
33 | COC(=O)C1=CCCN(C)C1 | -0.0018% [at 46 µM] | 
34 | C(CCOCC1CO1)COCC1CO1 (stereo not given) | -0.073% | 
35 | CCN(CC)C(=O)[C@@H]1C=C2c3cccc4[nH]cc(c34)C[C@H]2N(C)C1 |  | inactive
36 | O=C(Oc1ccc(Br)cc1)N1CCN2CCC1CC2 | -0.005% | 
37 | ClC(Br)Br | -0.0317% | 
38 | CCCCC(=O)Cl | 0.0384% | 
39 | CC(=O)CC(c1ccc(Cl)cc1)c1c(O)c2ccccc2oc1=O (stereo not given) | 0.0286% [at 95.7 µM] | 
40 | Clc1cccc(N2CCNCC2)c1 | -0.0749% [at 46 µM] | 
